The sequences below were run against DEF6 (assay: pooled miR-30 sensor sort-seq; sequence = guide strand). Conditions: shRNA.

Sequence	sensor-assay potency score (higher = more potent)
TTGAAGAGGCACCAGAGGCGGA	-1.08
AAGAGCTCCAGGAACTGCCAGA	-0.993
TCAACTGCTTCAGCTTCTCTTC	-0.841
TTGTGTAGGGACGTCTTCCCCT	-0.678
TCTTCCAGCAGTCTGGTCTGAG	-0.41
TTCTTCATCTCGCCGAGCTTTC	-1.29
TTCATCTGGACATTCCAGTGTT	0.421
TGACCGGACGCTTATCTCCAGG	-1.34

What follows are sequences tested against DEK in the same assay as above. Conditions: shRNA.

Sequence	sensor-assay potency score (higher = more potent)
TTAACTCTTCATCTGTAGGGGG	0.319
TTAATGAGGACACAGTGCCTGG	-0.975
ATCATCTGAAGACTCTTCCTTG	-0.474
TTATTGTTTCCTTTAACTCTTC	-0.171
TAGATTTCTAAGTTCATCGGTT	0.499
TTCTTTATCTTCATCATCTGAA	0.212
TAGTTCACTATTTACACCTGAT	-0.118
TAACTCTTCATCTGTAGGGGGT	0.328
TTTGGAACTGTTTTGATTCTTC	0.827
TTTCCTTTAACTCTTCATCTGT	0.131
TTTTACTTTTAGAAGTAGCTTT	0.164
TTTAACTCTTCATCTGTAGGGG	0.332

Reference: the OligoGym collection
